Screening data (PubChem BioAssay)
PAFAH1B3 FP inh: blocks human PAF acetylhydrolase 1B catalytic subunit 3; Q15102; recombinant PAFAH1B3, FP-rhodamine probe, fluorescence polarization; inhibition, % at 3.39 µM; 340,000 tested, 0.28% active;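 active = inhibition above the screen-wide average of all tested compounds plus 3 SD, cut at about 25% in these data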
Target sequence (Q15102 whole entry, looked up): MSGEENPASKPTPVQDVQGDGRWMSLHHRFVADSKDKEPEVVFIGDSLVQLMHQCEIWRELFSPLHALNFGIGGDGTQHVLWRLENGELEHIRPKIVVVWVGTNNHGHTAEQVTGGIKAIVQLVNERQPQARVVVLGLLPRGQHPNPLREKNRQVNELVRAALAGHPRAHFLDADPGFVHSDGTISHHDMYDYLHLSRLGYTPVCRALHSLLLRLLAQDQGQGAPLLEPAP
PME-1 inh: blocks human protein phosphatase methylesterase 1; Q9Y570; recombinant PME-1, FP-Rh probe fluorescence polarization; inhibition, % at 5.9 µM; 320,000 tested, 0.53% active;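 active = inhibition above the campaign mean of all compounds plus 3 SD, cut at about 26% in these data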;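 also: competitive labeling of PME-1 active site by serine hydrolase directed probe; inhibitors block probe labeling so polarization falls and inhibition rises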
pPAFAH inh: inhibitors of human plasma PAF acetylhydrolase (pPAFAH). Q13093. recombinant pPAFAH, FP-rhodamine probe fluorescence polarization. inhibition, % at 3.39 µM. 330,000 tested, 1.5% active. AID 463082;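 active = inhibition above the mean inhibition across the screen plus 3 SD, cut at about 25% in these data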;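 also: inhibitors block binding of the rhodamine activity-based probe so polarization drops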
Target sequence (Q13093 whole entry, looked up): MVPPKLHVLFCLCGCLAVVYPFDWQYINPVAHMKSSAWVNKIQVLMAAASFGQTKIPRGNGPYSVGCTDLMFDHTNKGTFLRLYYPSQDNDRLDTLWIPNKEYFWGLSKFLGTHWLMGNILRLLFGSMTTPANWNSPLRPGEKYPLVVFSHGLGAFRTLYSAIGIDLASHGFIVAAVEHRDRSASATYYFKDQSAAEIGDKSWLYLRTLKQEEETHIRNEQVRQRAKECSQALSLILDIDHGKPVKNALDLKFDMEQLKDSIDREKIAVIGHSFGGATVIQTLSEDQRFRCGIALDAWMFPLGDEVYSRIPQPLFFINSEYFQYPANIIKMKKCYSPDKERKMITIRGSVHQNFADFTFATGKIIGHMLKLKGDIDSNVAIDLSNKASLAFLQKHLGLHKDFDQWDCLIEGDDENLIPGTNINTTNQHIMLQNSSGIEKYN
Fam108B counter: blocks mouse Fam108B hydrolase in RBBP9 counter-screen | recombinant Fam108B, FP-Rh probe fluorescence polarization | inhibition, % at 9.51 µM | 300,000 tested, 0.33% active;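 active = inhibition above the screen mean inhibition plus 3 SD, computed separately per campaign, cut at about 18% in these data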;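 also: inhibitors lower polarization as less probe binds the enzyme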
PAFAH2 FP inh: inhibitors of human PAFAH2. Q99487. 340,000 tested, 0.99% active. inhibition, % at 3.39 µM. recombinant PAFAH2, FP-rhodamine activity probe, fluorescence polarization;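 active = inhibition above the mean over all tested compounds plus 3 SD, cut at about 30% in these data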;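 also: inhibitors block probe labeling of enzyme so polarization drops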
PAFAH1B2 inh: blocks human PAF acetylhydrolase 1b catalytic subunit 2; P68402; recombinant PAFAH1B2, FP-rhodamine activity probe, fluorescence polarization; inhibition, % at 3.39 µM; 340,000 tested, 1.2% active;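 active = inhibition above the mean of all tested compounds plus 3 SD, cut at about 24% in these data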
Large screens that a line does not name were inactive. Rows were chosen to be rich in hits. Some 2.8% of all compounds tested hit in one or more screens of this group.

Cc1ccc(C(=O)NCC(=O)NC2CCC(C)CC2)s1 (stereo not drawn)	none (no result: Fam108B counter)
CC(C)(C)c1ccc(S(=O)(=O)N(CCCN2CCOCC2)Cc2cccs2)cc1	pPAFAH inh 32, PAFAH2 FP inh 30
COC(=O)c1cc(S(=O)(=O)N2c3ccccc3CC2C)cn1C (stereo not drawn)	none
C=CC[C@H](CC(=O)N(CCO)Cc1ccccc1)C(=O)N[C@@H](C)COC(=O)[C@@H](CC=C)Cc1ccc(F)cc1	PAFAH1B2 inh 26.2 (no result: PME-1 inh, Fam108B counter)
N#Cc1c(Nc2ccccc2)c(C=NCCN2CCOCC2)c[nH]c1=O	pPAFAH inh 29
COc1ccc(OCC(=O)Nc2cc(NC(=O)c3ccco3)ccc2OC)cc1	none
Cc1ccc(CN2[C@@H](CC3CCCCC3)COCCS2(=O)=O)cc1	PAFAH1B2 inh 31
O=C(COC(=O)C1(c2ccc(F)cc2)CCCC1)N1CCc2ccccc21	PAFAH1B2 inh 28
O=C(COC(=O)c1ccc2c(c1)C(=O)N(Cc1ccco1)C2=O)NCC(F)(F)F	none
O=C(O)c1ccc2oc(=O)c(S(=O)(=O)c3ccccc3)cc2c1	PAFAH1B2 inh 26.8
Cc1ccc(C(=O)CN2C(=O)C(=O)N(Cc3ccccc3)C2=O)cc1	PAFAH1B2 inh 26
O=C(N=C1SC2CS(=O)(=O)CC2N1c1cccc(Cl)c1Cl)C1CC1 (stereo not drawn)	none
Cc1ccc(SCC(=O)OCC(=O)N(C)C2CCS(=O)(=O)C2)cc1C (stereo not drawn)	pPAFAH inh 25 (no result: Fam108B counter)
C=CCC[C@H](Cc1ccc(F)cc1)C(=O)OC[C@@H](Cc1c[nH]c2ccccc12)NC(=O)[C@@H](CC=C)CC(=O)N[C@@H](CO)Cc1ccccc1	none (no result: PME-1 inh, Fam108B counter)
Cc1noc(NS(=O)(=O)c2ccc(NC(=O)CC34CC5CC(CC(Br)(C5)C3)C4)cc2)c1C	PAFAH1B2 inh 33
CC(=O)c1ccc(N2CCN(C(=O)/C=C/c3ccc(S(=O)(=O)N4CCOCC4)cc3)CC2)cc1	pPAFAH inh 32
COc1cccc(NC(=O)CN(C)C(=O)c2cc(-c3ccco3)nc3ccccc23)c1	none
CC(C)c1c(C(=O)N/N=C/C=C/c2ccccc2)nnn1-c1nonc1N	none
Cc1ccc(S(=O)(=O)N2CC(O)CC2C(=O)OCC(=O)Nc2ccc([N+](=O)[O-])cc2C(F)(F)F)cc1C (stereo not drawn)	none (no result: PME-1 inh, Fam108B counter)
CCCc1cc(=O)oc2cc(OCC(=O)NCCc3c[nH]c4ccccc34)ccc12	none
COc1ccc(NC(=O)CCN2CCN(S(=O)(=O)c3ccc(C(C)C)cc3)CC2)cc1	none
N=c1c[n+](-c2ccc(Cl)cc2)[n-]o1	PAFAH1B2 inh 31
O=c1c2cc(Br)ccc2[nH]c(=S)n1Cc1ccccc1	pPAFAH inh 26
CC(=O)Nc1ccc(C(=O)COC(=O)c2cc(C)oc2C)c(F)c1	none (no result: PME-1 inh, Fam108B counter)
O=C(O)c1ccc(N=Nc2c(O)[nH]c3ccc(Br)cc23)cc1	PAFAH1B2 inh 33.4
Oc1ccc(NCc2cccs2)cc1	pPAFAH inh 28.0
CC(Sc1ccc(Cl)cc1)C(=O)N(C)CC(=O)Nc1ccc(N2CCOCC2)cc1 (stereo not drawn)	none
N#C/C(=C/c1cn[nH]c1-c1ccc(Br)cc1)C(=O)O	PAFAH1B2 inh 30.5
CCn1c(SC(C)C(=O)NCC2CCCO2)nc2ccccc21 (stereo not drawn)	none (no result: Fam108B counter)
CC(C)CN(C(=O)COC(=O)CSc1ccc([N+](=O)[O-])cc1)C1CCS(=O)(=O)C1 (stereo not drawn)	PAFAH1B2 inh 25
COCCN(Cc1cc2cc(C)c(C)cc2nc1Cl)C(=O)N1CCOCC1	none
CCN(CC)c1ccc(S(=O)(=O)N2CCOCC2)cc1NC(=O)CN1CCN(Cc2ccccc2)CC1	PME-1 inh 59.4
COc1ccc(NS(=O)(=O)c2cccc(NC(=O)CCS(=O)(=O)c3ccccc3)c2)cc1	pPAFAH inh 34
Cc1cc(/C=C2\SC(=S)NC2=O)c(C)n1C1CC1	pPAFAH inh 31.7
COc1ccc(C(=O)CCC(=O)Nc2cc(Cl)c(O)c(Cl)c2)cc1	none
COc1ccccc1-c1c(C)nn2c(N3CCN(Cc4ccccc4)CC3)cc(C)nc12	pPAFAH inh 28
CCOc1ccccc1N1CCN(C(=O)c2cc3cc(OC)ccc3[nH]2)CC1	none
CCCCCCc1cc2cc(S(=O)(=O)c3ccc(F)cc3)c(=O)oc2cc1O	none
O=C(N=C1SC2CS(=O)(=O)CC2N1c1ccccc1)C1CCCCC1 (stereo not drawn)	none
O=C(NCc1ccc(F)cc1)C(c1ccccc1)c1ccccc1	none
O=C(COc1ccccc1)Nc1c2c(nn1-c1ccccc1)CS(=O)C2 (stereo not drawn)	none
COc1cccc(CNC(=O)COC(=O)C23CC4CC(CC(Cl)(C4)C2)C3)c1	PAFAH1B2 inh 28.3 (no result: PME-1 inh, Fam108B counter)
O=C(NCCc1ccc(O)cc1)c1ccc(Cl)cc1	none
O=C(NNc1c2ccccc2nc2ccccc12)c1ccccc1Cl	none
COc1cc(/C=C(\CCC(=O)O)c2nc3ccccc3s2)ccc1OCC(=O)Nc1c(Cl)cccc1Cl	PAFAH1B2 inh 66.9 (no result: PME-1 inh, Fam108B counter)
Cc1cc(C(=O)N/N=C2\CCCC(=O)C2)c(C)o1	none (no result: PME-1 inh, pPAFAH inh, Fam108B counter)
COc1ccc(S(=O)(=O)N2CCOCC2)cc1NC(=O)COC(=O)CC1CC2CCC1C2 (stereo not drawn)	none (no result: PME-1 inh, Fam108B counter)
CCCCC1=CC2=CC(=O)C(C)(OC(=O)CCC(=O)OC)C(=O)C2=CO1 (stereo not drawn)	pPAFAH inh 39 (no result: PAFAH1B3 FP inh, PAFAH2 FP inh, PAFAH1B2 inh)
O=c1[nH]c(N/N=C\c2ccc3c(c2)OCO3)nc2ccccc12	PME-1 inh 29.5
Cc1cccnc1NC(=O)c1csnn1	none
Cc1ccc(CN2C(=O)C(=O)N(CC(N)=O)C2=O)cc1	none
O=C(/C=C\c1ccco1)NC(=S)Nc1ccccc1O	pPAFAH inh 33
CCCOc1ccc(C(O)(CCN2CCCCC2)c2ccccc2OC)cc1 (stereo not drawn)	none
CC(=O)Nc1ccccc1Nc1nc(NCCO)nc(N2CCCC2)n1	none
C[C@H](CO)N1C[C@H](C)[C@@H](CN(C)C(=O)Nc2ccc(C(F)(F)F)cc2)Oc2ccc(NS(=O)(=O)c3cccs3)cc2C1=O	none (no result: PME-1 inh, Fam108B counter)
COc1ccc(CNC(=O)COC(=O)C2(C)CC2(Cl)Cl)cc1 (stereo not drawn)	none (no result: PME-1 inh, Fam108B counter)
CCNC(=O)C(=O)NCCc1ccc(Cl)cc1	PAFAH1B2 inh 25
COc1ccccc1CNC(=O)N1CCN(S(=O)(=O)c2ccc(Cl)cc2)CC1	PAFAH1B2 inh 30
COC(=O)CCCC1=CC2=CC(=O)C(C)(OC(=O)c3cccs3)C(=O)C2=CO1 (stereo not drawn)	pPAFAH inh 43 (no result: PAFAH1B3 FP inh, PAFAH2 FP inh, PAFAH1B2 inh)
O=C(O)c1ccc(N=Nc2c(O)[nH]c3cc(Cl)ccc23)cc1	PME-1 inh 52.9
Cc1cnc(C(=O)OC(C)C(=O)Nc2ccccc2-c2ccccc2)cn1 (stereo not drawn)	none
O=C(N/N=C/c1cc([N+](=O)[O-])cc([N+](=O)[O-])c1O)/C(=C\c1cccs1)NC(=O)c1ccccc1	pPAFAH inh 30.8
